From PubChem BioAssay AID1159580 (chemical genetic matrix, 2015)
In all, about 5,500 compounds went through this assay and about 2,000 (36%) were called active. Not shown: some 18% with an inconclusive outcome. Cut-off read from the data, not from the text of the source: active = normalized growth mostly below about 0.91 (no sharp cut-off); inconclusive = no clear call, values can overlap the other calls; inactive = mostly above about 0.92. Some of the results follow.

Assay: chemical genetic growth profiling, strain panel (AID 1159580);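 note: tested at 20 µM; growth read once vehicle control cultures reached saturation at 30 °C; 1 = growth at the plate median or of vehicle wells; lower values mean less growth of the strain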
Conditions: growth OD

Measured: normalized growth

CCCSc1ccc2nc(NC(=O)OC)[nH]c2c1
active: S. cerevisiae deletion strains, locus YKR001C, strain vps1, active compounds read low 0.882 | S. cerevisiae deletion strains, locus YLR268W, strain sec22, active compounds read low 0.847 | S. cerevisiae deletion strains, locus YML124C, strain tub3, active compounds read low 0.202 | S. cerevisiae deletion strains, locus YNL153C, strain GIM3, active compounds read low 0.0651 | S. cerevisiae deletion strains, locus YPL241C, strain CIN2, active compounds read low 0.0807 | S. cerevisiae deletion strains, locus YPR163C, strain tif3, active compounds read low 0.904
inactive: S. cerevisiae deletion strains, locus YJR075W, strain HOC1, active compounds read low 0.97 | S. cerevisiae deletion strains, locus YKL009W, strain mrt4, active compounds read low 0.938 | S. cerevisiae deletion strains, locus YKL068W, active compounds read low 0.972 | S. cerevisiae deletion strains, locus YKL085W, strain MDH1 (second series), active compounds read low 0.986 | S. cerevisiae deletion strains, locus YKL085W, strain MDH1, active compounds read low 0.986 | S. cerevisiae deletion strains, locus YKL160W, strain elf1, active compounds read low 1.01 | S. cerevisiae deletion strains, locus YKL190W, strain CNB1, active compounds read low 0.988 | S. cerevisiae deletion strains, locus YKR026C, strain gcn3, active compounds read low 1.01 | S. cerevisiae deletion strains, locus YKR091W, strain srl3, active compounds read low 1.01 | S. cerevisiae deletion strains, locus YLL001W, strain dnm1, active compounds read low 0.999 | S. cerevisiae deletion strains, locus YLL026W, active compounds read low 1.01 | S. cerevisiae deletion strains, locus YLL041C, strain sdh2, active compounds read low 1 | S. cerevisiae deletion strains, locus YLR027C, strain aat2, active compounds read low 1 | S. cerevisiae deletion strains, locus YLR039C, strain RIC1, active compounds read low 0.731 | S. cerevisiae deletion strains, locus YLR058C, strain SHM2, active compounds read low 0.988 | S. cerevisiae deletion strains, locus YLR102C, strain apc9, active compounds read low 0.973 | S. cerevisiae deletion strains, locus YLR113W, strain HOG1, active compounds read low 0.979 | S. cerevisiae deletion strains, locus YLR221C, strain rsa3, active compounds read low 1.01 | S. cerevisiae deletion strains, locus YLR258W, strain gsy2, active compounds read low 1.01 | S. cerevisiae deletion strains, locus YLR262C, strain YPT6 (second series), active compounds read low 0.874 | S. cerevisiae deletion strains, locus YLR262C, strain YPT6, active compounds read low 0.732 | S. cerevisiae deletion strains, locus YLR320W, strain mms22, active compounds read low 1.01 | S. cerevisiae deletion strains, locus YLR330W, strain CHS5, active compounds read low 0.982 | S. cerevisiae deletion strains, locus YLR342W, strain FKS1 (second series), active compounds read low 1.01 | S. cerevisiae deletion strains, locus YLR342W, strain FKS1, active compounds read low 1.02 | S. cerevisiae deletion strains, locus YLR357W, strain rsc2, active compounds read low 0.975 | S. cerevisiae deletion strains, locus YLR370C, strain arc18, active compounds read low 1 | S. cerevisiae deletion strains, locus YLR371W, strain rom2, active compounds read low 0.967 | S. cerevisiae deletion strains, locus YLR384C, strain iki3, active compounds read low 0.997 | S. cerevisiae deletion strains, locus YLR418C, strain cdc73, active compounds read low 0.886 | S. cerevisiae deletion strains, locus YML016C, strain PPZ1, active compounds read low 0.993 | S. cerevisiae deletion strains, locus YML032C, strain rad52, active compounds read low 0.947 | S. cerevisiae deletion strains, locus YML120C, strain ndi1, active compounds read low 1 | S. cerevisiae deletion strains, locus YMR058W, strain fet3, active compounds read low 1.01 | S. cerevisiae deletion strains, locus YMR078C, strain ctf18, active compounds read low 0.964 | S. cerevisiae deletion strains, locus YMR125W, strain sto1, active compounds read low 1.02 | S. cerevisiae deletion strains, locus YMR129W, active compounds read low 1.01 | S. cerevisiae deletion strains, locus YMR205C, strain PFK2, active compounds read low 1.03 | S. cerevisiae deletion strains, locus YMR223W, strain ubp8, active compounds read low 0.997 | S. cerevisiae deletion strains, locus YMR231W, strain pep5, active compounds read low 1.03 | S. cerevisiae deletion strains, locus YMR263W, strain SAP30, active compounds read low 0.941 | S. cerevisiae deletion strains, locus YMR307W, strain GAS1, active compounds read low 1.19 | S. cerevisiae deletion strains, locus YNL067W, strain RPL9B, active compounds read low 0.942 | S. cerevisiae deletion strains, locus YNL071W, strain lat1, active compounds read low 1.02 | S. cerevisiae deletion strains, locus YNL128W, strain TEP1, active compounds read low 0.989 | S. cerevisiae deletion strains, locus YNL183C, strain NPR1, active compounds read low 0.896 | S. cerevisiae deletion strains, locus YNL209W, strain ssb2, active compounds read low 1 | S. cerevisiae deletion strains, locus YNL233W, strain BNI4, active compounds read low 0.965 | S. cerevisiae deletion strains, locus YNL248C, strain rpa49, active compounds read low 1 | S. cerevisiae deletion strains, locus YNL250W, strain rad50, active compounds read low 0.999 | S. cerevisiae deletion strains, locus YNL271C, strain bni1, active compounds read low 0.973 | S. cerevisiae deletion strains, locus YNL298W, strain CLA4, active compounds read low 0.947 | S. cerevisiae deletion strains, locus YNL307C, strain MCK1, active compounds read low 0.948 | S. cerevisiae deletion strains, locus YNL322C, strain KRE1 (second series), active compounds read low 1.01 | S. cerevisiae deletion strains, locus YNL322C, strain KRE1, active compounds read low 0.996 | S. cerevisiae deletion strains, locus YNR049C, strain mso1, active compounds read low 1.01 | S. cerevisiae deletion strains, locus YNR052C, strain pop2, active compounds read low 0.958 | S. cerevisiae deletion strains, locus YOL006C, strain TOP1, active compounds read low 0.729 | S. cerevisiae deletion strains, locus YOL012C, strain htz1 0.603 | S. cerevisiae deletion strains, locus YOL147C, strain pex11, active compounds read low 0.967 | S. cerevisiae deletion strains, locus YOR001W, strain rrp6, active compounds read low 1.01 | S. cerevisiae deletion strains, locus YOR061W, strain CKA2, active compounds read low 0.996 | S. cerevisiae deletion strains, locus YOR069W, strain VPS5, active compounds read low 0.99 | S. cerevisiae deletion strains, locus YOR070C, strain gyp1, active compounds read low 1.01 | S. cerevisiae deletion strains, locus YOR080W, strain dia2, active compounds read low 1.02 | S. cerevisiae deletion strains, locus YOR083W, strain WHI5, active compounds read low 1.01 | S. cerevisiae deletion strains, locus YOR106W, strain vam3, active compounds read low 0.997 | S. cerevisiae deletion strains, locus YOR136W, strain idh2, active compounds read low 0.996 | S. cerevisiae deletion strains, locus YOR144C, strain elg1, active compounds read low 0.965 | S. cerevisiae deletion strains, locus YOR184W, strain ser1, active compounds read low 0.893 | S. cerevisiae deletion strains, locus YOR231W, strain MKK1, active compounds read low 0.941 | S. cerevisiae deletion strains, locus YOR265W, strain rbl2, active compounds read low 1.02 | S. cerevisiae deletion strains, locus YOR270C, strain vph1, active compounds read low 0.963 | S. cerevisiae deletion strains, locus YOR290C, strain snf2, active compounds read low 0.98 | S. cerevisiae deletion strains, locus YOR316C, strain cot1, active compounds read low 0.959 | S. cerevisiae deletion strains, locus YPL051W, strain arl3, active compounds read low 0.998 | S. cerevisiae deletion strains, locus YPL055C, strain LGE1, active compounds read low 0.945 | S. cerevisiae deletion strains, locus YPL078C, strain atp4, active compounds read low 1.01 | S. cerevisiae deletion strains, locus YPL106C, strain sse1, active compounds read low 1.04 | S. cerevisiae deletion strains, locus YPL240C, strain hsp82, active compounds read low 1 | S. cerevisiae deletion strains, locus YPL256C, strain CLN2, active compounds read low 0.933 | S. cerevisiae deletion strains, locus YPR119W, strain clb2, active compounds read low 0.963 | S. cerevisiae deletion strains, locus YPR141C, strain kar3, active compounds read low 0.992 | S. cerevisiae deletion strains, locus YPR167C, strain met16, active compounds read low 0.954 | S. cerevisiae deletion strains, strain wtn01, active compounds read low 0.916 | S. cerevisiae strains, strain wild type, active compounds read low 1
